Potency, outcome and activity, negative = inhibition data for seven compounds are collected here from PubChem BioAssay (NCATS).

Test [1] concerns the target Metallo-beta-lactamase type 2 (Klebsiella pneumoniae) (UniProt C7C422). Kind of test: qHTS to identify inhibitors of the New Delhi Metallo-beta-lactamase (NDM): assay validation screen against the NCATS LOPAC Collection (AID 1794843). Further: on the % scale 0 is the no-effect control and ±100 the full control effect. Summed up:
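Absorbance at 485 nm from nitrocefin turnover (50 uM solution added), read at plateau, gives the read-out. Compounds in DMSO were incubated first with 2 nM final NDM-1 in pH 7.0 HEPES buffer containing 1 uM ZnSO4 and 0.01% Tween20.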
Background: qHTS replaces the single test concentration by a dilution series.

For test [2], the target named is Glutathione peroxidase 1 (Homo sapiens) (UniProt P07203). Kind of test: Primary qHTS Assay for Inhibitors of Recombinant Selenoprotein Glutathione Peroxidase 1 (GPX1) (AID 1845191). Further: nearly all actives have a fitted effect of over 65% in size. Further: potency means the concentration at half of the fitted maximal effect. On activity, negative = inhibition: on the % scale 0 is the no-effect control and ±100 the full control effect. Summed up: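 NADPH consumption tracked by fluorescence at 340/450 nm between t=0 and t=15 min, room temperature. Final mix: 10 nM GPX1, 100 nM glutathione reductase, 1 mM GSH, 0.5 mM NADPH, 0.5 mM cumene hydroperoxide, 0.01% BSA; 30 min compound–enzyme preincubation.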

For test [3], the target named is Phospholipid hydroperoxide glutathione peroxidase GPX4 (Homo sapiens) (UniProt P36969). Nature of the test: Primary qHTS Assay for Inhibitors of Recombinant Selenoprotein Glutathione Peroxidase 4 (GPX4) (AID 1845192). Further: nearly all actives have a fitted effect of over 65% in size. As to conditions: outcome: dose series up to 50 µM unless noted. The essentials:
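NADPH consumption followed by fluorescence at 340/450 nm, t=0 and after 15 min at room temperature. Reaction started with cumene hydroperoxide (0.5 mM final) after 30 min compound–GPX4 preincubation; final 200 nM GPX4, 100 nM GR, 1 mM GSH, 0.5 mM NADPH.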

Test [4] is described as follows: qHTS profiling for inhibitors of Plasmodium falciparum proliferation (AID 504749). Further: potency means the concentration at half of the fitted maximal effect.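 On activity, negative = inhibition: 0% = DMSO vehicle and full inhibition = artemisinin control.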 On all read-outs here: nearly all actives have a fitted effect of over 60% in size. As to conditions: P. falciparum in erythrocytes, SYBR Green DNA, 72 h; for activity, negative = inhibition: at 28.7 µM (top of the series). The essentials:
(§1)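 SYBR Green fluorescence of parasite DNA, read after lysis and overnight dark incubation, measured growth over 72 h in erythrocyte culture at 0.3% parasitemia and 2.5% hematocrit. Data normalised to DMSO and 0.29 uM artemisinin, with plate-drift correction.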

Test [5] concerns 3D7. Described as above. As to conditions: P. falciparum in erythrocytes, SYBR Green DNA, 72 h; series mostly up to 28.7 µM. Summed up:
as §1

Test [6] has as its system 7G8. The test is described as above. As to conditions: P. falciparum in erythrocytes, SYBR Green DNA, 72 h; series mostly up to 28.7 µM. Summed up:
as §1

Test [7] concerns AA1029. The description is as above. As to conditions: P. falciparum in erythrocytes, SYBR Green DNA, 72 h; series mostly up to 28.7 µM. The essentials: as §1
In test [8] the test system is AS120. The description is as above. As to conditions: P. falciparum in erythrocytes, SYBR Green DNA, 72 h; series mostly up to 28.7 µM. Summed up: as §1
Test [9] relates to ATS189. Described as above. As to conditions: P. falciparum in erythrocytes, SYBR Green DNA, 72 h; series mostly up to 28.7 µM. Summed up: as §1
Test [10] deals with ATS95. Described as above. As to conditions: P. falciparum in erythrocytes, SYBR Green DNA, 72 h; series mostly up to 28.7 µM. Summed up: as §1
The test system of test [11] is C2A. The test is described as above. As to conditions: P. falciparum in erythrocytes, SYBR Green DNA, 72 h; series mostly up to 28.7 µM. Summed up: as §1
The subject of test [12] is CP185. Described as above. As to conditions: P. falciparum in erythrocytes, SYBR Green DNA, 72 h; series mostly up to 28.7 µM. The essentials:
as §1

Test [13] relates to CP191. The test is described as above. As to conditions: P. falciparum in erythrocytes, SYBR Green DNA, 72 h; series mostly up to 28.7 µM. Summed up: as §1
In test [14] the test system is CP192. The description is as above. As to conditions: P. falciparum in erythrocytes, SYBR Green DNA, 72 h; series mostly up to 28.7 µM. The essentials:
as §1

Test [15] relates to CP194. The test is described as above. As to conditions: P. falciparum in erythrocytes, SYBR Green DNA, 72 h; series mostly up to 28.7 µM. The essentials:
as §1

Structures are written as SMILES. Inconclusive results are not listed. A number with no mark means an inactive call. Calls of active or inactive are those of the source. The call rests on the fitted dose curve; in most records, active means well fitted curve in the direction sought with a large enough effect; inconclusive means small, poorly fitted or top-dose-only effect, or another doubt; inactive means no such curve, though single readings can be large; an effect the other way counts as inactive or inconclusive.

Chain of Metallo-beta-lactamase type 2 (Klebsiella pneumoniae) (C7C422 whole entry, looked up): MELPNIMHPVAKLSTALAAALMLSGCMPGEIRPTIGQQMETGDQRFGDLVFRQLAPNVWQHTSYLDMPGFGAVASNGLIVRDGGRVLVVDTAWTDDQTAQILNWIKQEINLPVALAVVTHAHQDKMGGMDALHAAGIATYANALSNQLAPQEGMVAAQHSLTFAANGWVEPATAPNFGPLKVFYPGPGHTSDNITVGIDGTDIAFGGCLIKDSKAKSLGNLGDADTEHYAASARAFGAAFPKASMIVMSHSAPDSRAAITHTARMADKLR
Chain of Glutathione peroxidase 1 (Homo sapiens) (P07203 whole entry, looked up): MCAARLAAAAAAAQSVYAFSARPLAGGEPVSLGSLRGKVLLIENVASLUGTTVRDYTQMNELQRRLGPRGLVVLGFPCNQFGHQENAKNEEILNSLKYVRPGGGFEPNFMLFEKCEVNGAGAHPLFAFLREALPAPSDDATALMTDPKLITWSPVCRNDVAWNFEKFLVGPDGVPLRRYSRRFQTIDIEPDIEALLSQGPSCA
Chain of Phospholipid hydroperoxide glutathione peroxidase GPX4 (Homo sapiens) (P36969 whole entry, looked up): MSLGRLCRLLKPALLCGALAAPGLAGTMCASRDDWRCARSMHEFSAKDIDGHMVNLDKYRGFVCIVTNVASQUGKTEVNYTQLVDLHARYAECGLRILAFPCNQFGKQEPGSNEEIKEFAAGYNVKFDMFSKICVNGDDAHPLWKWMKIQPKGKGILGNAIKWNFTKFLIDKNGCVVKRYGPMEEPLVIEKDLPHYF

For `CCCN(CCC)CCc1cccc2c1CC(=O)N2`, the Potency result in [1], in [2], in [5], in test [6], in test [7] and in test [8] was “inactive” in each case. The Potency entry in [9], in test [10], in test [11], in test [12], in test [13] and in test [14] was “inactive” in each case. For the same compound, the Potency result in test [15] is “inactive”. For the same compound, the result in [3] was inactive. The activity, negative = inhibition in [4] (parasite line A) is -9.53%; in [4] (parasite line B) it was -8.71%.
Regarding `O=C1CC2(CCCC2)CC(=O)N1CCCCN1CCN(c2ncccn2)CC1`, the Potency result in test [1], in test [2], in [5], in [7], in test [8] and in [9] was “inactive” in each case. Further, the Potency result in [10], in [11], in [12], in test [13], in test [14] and in test [15] was “inactive” throughout. Also, the result in test [3] was inactive. The activity, negative = inhibition in [4] (parasite line A) was 11.6%; in test [4] (parasite line B), 9.29%.
For `O=C(CCCN1CCC(O)(c2cccc(C(F)(F)F)c2)CC1)c1ccc(F)cc1`, the Potency result in [1] and in [2] was “inactive” throughout. Besides, the result in test [3] was inactive. Moreover, the Potency in [4] (parasite line A) was 8.91 µM (active); in test [4] (parasite line B), 8.91 µM (active); in [6] it was 3.98 µM (active); in [7], 7.08 µM (active); in [8], 7.94 µM (active); in [9], 8.91 µM (active). In addition, the Potency is 10 µM (active) in test [10], 11.2 µM (active) in test [11] and 7.94 µM (active) in test [13].
Consider `Nc1nc(N)c2nc(-c3ccccc3)c(N)nc2n1`, for which the Potency result in test [1], in test [7], in [8], in test [9], in test [10] and in [11] was “inactive” throughout. Moreover, the Potency result in test [12], in test [13], in test [14] and in test [15] was “inactive” each time. In addition, the Potency was 2.86 µM (active) in test [2], 2 µM (active) in [4] (parasite line A) and 7.08 µM (active) in test [5]. In addition, in test [3], the outcome was inactive. Moreover, in test [4] (parasite line B), the activity, negative = inhibition was 5.12%.
For `CCN1CCC[C@H]1CNC(=O)c1c(O)c(Cl)cc(Cl)c1OC`, the Potency entry in [1], in test [2], in test [5], in test [6], in test [7] and in test [8] was “inactive” in each case. For the same compound, the Potency result in test [9], in test [10], in test [11], in test [12], in test [13] and in test [14] was “inactive” in each case. Besides, the Potency result in test [15] was “inactive”. Also, the result in test [3] was inactive. In addition, the activity, negative = inhibition in test [4] (parasite line A) was 0.765%; in [4] (parasite line B), 14.7%.
For the compound `FC(F)(F)c1ccccc1-n1ccnc1`, the Potency result in test [1], in test [2], in test [5], in test [6], in test [7] and in test [8] was “inactive” throughout. The Potency entry in test [9], in test [10], in test [11], in [12], in test [13] and in test [14] was “inactive” in each case. Moreover, the Potency result in test [15] is “inactive”. Moreover, the outcome in test [3] was inactive. Besides, the activity, negative = inhibition in test [4] (parasite line A) is 11.5%; in test [4] (parasite line B), -3.4%.
On to `CN(C)CC/C=C1\c2ccccc2COc2ccccc21`, for which the Potency result in [1], in test [2], in test [5], in test [13] and in test [14] was “inactive” in each case. For the same compound, the outcome in test [3] was inactive. Moreover, the activity, negative = inhibition in test [4] (parasite line A) was 0.213%; in [4] (parasite line B) it was 6.5%. Moreover, the Potency in test [6] was 12.6 µM (active); in test [7], 8.91 µM (active).
